The results in this text go back to PubChem BioAssay (Tox21).

“And” between values parts separate entries of the source, which are not always exact repeats. Equal values may be shown once. Inconclusive results are not listed. Some structures have more than one record in an assay (separate samples or runs), and their calls can disagree. The source made the active and inactive calls. Unless noted, the call rests on the fitted dose curve; in most records, active means well fitted curve in the direction sought with a large enough effect in the repeat runs; inconclusive means weak or mixed curves; inactive means no such curve, though single readings can be large; an effect the other way counts as inactive or inconclusive.

The nature of experiment [1]: qHTS assay to identify small molecule agonists of the progesterone receptor (PR) signaling pathway - cell viability counter screen (AID 1346799; calls by dose curve; further: nearly all actives have a fitted effect of over 45% in size). A digest of the protocol:
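Multiplexed viability read: CellTiter-Glo luminescence, 30 min RT, following LiveBLAzer FRET measurement on PR-UAS-bla HEK293T cells exposed to compounds 16 hr.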

Experiment [2] can be described thus: qHTS assay to identify small molecule antagonists of the TGF-beta/Smad signaling pathway - cell viability counter screen (AID 1346824). Further: nearly all actives have a fitted effect of over 50% in size. Put shortly: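 SBE-bla HEK 293T cells, incubated overnight, then compound plus 0.25 ng/mL TGF-beta1 (stock added) for 5 hr at 37 C. Viability was read in the same wells by CellTiter-Glo luminescence after 30 min at room temperature.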

Experiment [3] is described as follows: qHTS assay to identify small molecule agonists of the TGF-beta/Smad signaling pathway - cell viability counter screen (AID 1346829). Further: top concentration of the series differs between compounds; nearly all actives have a fitted effect of over 45% in size. Put shortly: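 After overnight seating at 37 C and 5% CO2, reporter cells got compounds for 5 hr and FRET substrate for 2 hr; cell viability then came from CellTiter-Glo luminescence.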
A short description of experiment [4]: qHTS assay to identify small molecule agonists of the TGF-beta/Smad signaling pathway (AID 1346859; active means well fitted activation curve with a large enough effect in the signal ratio in the repeat runs, not every such curve was filed as active; the % refers to the signal ratio; further: series mostly up to about 77 µM). A digest of the protocol: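 Screening used HEK 293T SBE-bla cells at 4,000/well. Test agents: 5 hr, 37 C. Detection: FRET substrate, 2 hr RT, then excitation 405 nm with emissions at 460 and 530 nm.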
The target in experiment [5] is Thyrotropin-releasing hormone receptor (Homo sapiens) (UniProt P34981). The experiment can be described thus: qHTS assay to identify small molecule antagonists of the thyrotropin-releasing hormone receptor (TRHR) signaling pathway (AID 1346877; active means well fitted inhibition curve with a large enough effect in the repeat runs, not every such curve was filed as active; further: series mostly up to about 51 µM). A digest of the protocol:
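Kinetic fluorescence (3 min, 1 s resolution) following stimulation with TRH at 1 nM final; HEK293 cells bearing human TRHR; 5 min compound preincubation at RT; concentration-response over 15 points, triplicates.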

For experiment [6] the target is unchanged. The experiment is described as follows: qHTS assay to identify small molecule agonists of the thyrotropin-releasing hormone receptor (TRHR) signaling pathway (AID 1346891; calls by dose curve; further: series mostly up to about 58 µM). A digest of the protocol:
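Readout was intracellular calcium fluorescence in TRHR-Hek293 cells. Cells were incubated 18 h, dye-loaded 2 h at 37 °C, and treated with compound in agonist mode.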

The nature of experiment [7]: Human pregnane X receptor (PXR) small molecule agonists, qHTS cell viability counter screen (AID 1346977). Further: nearly all actives have a fitted effect of over 50% in size. Put shortly:
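In each well, the PXR reporter HepG2 line was checked for viability: CellTiter-Fluor reagent added 23hr post-dosing, fluorescence read after 1hr incubation at 37C.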

A short description of experiment [8]: Caspase-3/7 induction in HepG2 cells by small molecules, qHTS assay (AID 1346978). Further: nearly all actives have a fitted effect of over 15% in size. Put shortly:
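Wild-type HepG2 cells, 2,000/well, settled 5 hr at 37 C and 5% CO2, then compound-treated for 17 hr; caspase-3/7 activity read by luminescent Caspase-Glo 3/7 after 30 min at room temperature.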

Experiment [9] can be described thus: Caspase-3/7 induction in CHO-K1 cells by small molecules, qHTS assay (AID 1346980). Further: nearly all actives have a fitted effect of over 15% in size. A digest of the protocol: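 Wild-type CHO-K1 cells exposed to compounds for 17hr at 37 C, 5% CO2. Caspase-3/7 activity then measured by Caspase-Glo 3/7 luminescence after 30min at room temperature.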
Experiment [10] in a line: Caspase-3/7 induction in HepG2 cells by small molecules, qHTS cell viability counter screen (AID 1346981). Further: series mostly up to about 92 µM; nearly all actives have a fitted effect of over 30% in size. Put shortly:
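In this quantitative HTS counter screen, compounds delivered in DMSO were left on unmodified HepG2 cells for 16 hr at 37 C. Viability was then determined fluorometrically with CellTiter-Fluor, in parallel with caspase-3/7 induction in the same wells.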

Experiment [11] addresses Nuclear receptor subfamily 1 group I member 2 (Homo sapiens) (UniProt O75469). The experiment can be described thus: Human pregnane X receptor (PXR) small molecule agonists, qHTS assay (AID 1346982). Further: nearly all actives have a fitted effect of over 35% in size. Put shortly:
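Reporter HepG2 cells expressing PXR-Luc are cultured in charcoal-stripped FBS (5%), treated with compounds for 24 hr at 37 C, and assayed by ONE-Glo luminescence after 30 min at room temperature.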

In experiment [12] the target is Nuclear receptor subfamily 1 group I member 2 (Rattus norvegicus) (UniProt Q9R1A7). The experiment can be described thus: Rat pregnane X receptor (rPXR) activation by small molecules, qHTS assay (AID 1346983). Further: nearly all actives have a fitted effect of over 20% in size. Particulars: rPXR luciferase reporter cells, One-Glo luminescence, 24 h; max activation: stronger effect = higher value. A digest of the protocol: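 Cell-based rPXR activation assay: rPXR cells, 2,000 per well, rested 5hr at 37 C, then exposed to compounds in DMSO for 24 hr at 37 C. Luciferase activity read by One-Glo luminescence after 30 min at room temperature.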
Nuclear receptor subfamily 1 group I member 2 (Rattus norvegicus), sequence (Q9R1A7 whole entry, looked up): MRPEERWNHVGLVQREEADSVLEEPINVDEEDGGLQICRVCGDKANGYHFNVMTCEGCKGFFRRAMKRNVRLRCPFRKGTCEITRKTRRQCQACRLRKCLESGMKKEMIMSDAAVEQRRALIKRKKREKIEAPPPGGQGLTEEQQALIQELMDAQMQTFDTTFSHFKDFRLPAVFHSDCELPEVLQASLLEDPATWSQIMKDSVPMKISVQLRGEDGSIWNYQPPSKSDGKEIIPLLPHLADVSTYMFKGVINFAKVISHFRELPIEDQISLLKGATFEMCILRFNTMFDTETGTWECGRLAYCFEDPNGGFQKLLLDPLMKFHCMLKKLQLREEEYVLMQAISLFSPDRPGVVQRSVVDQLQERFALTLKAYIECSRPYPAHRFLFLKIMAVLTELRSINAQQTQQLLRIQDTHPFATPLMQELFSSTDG

Experiment [13] has as its target Nuclear receptor subfamily 1 group I member 2 (Homo sapiens) (UniProt O75469). The experiment is described as follows: Human pregnane X receptor (PXR) activation by small molecules, qHTS assay (AID 1346985). Further: nearly all actives have a fitted effect of over 40% in size. Put shortly:
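DPX-2 cells (HepG2 co-transfected with a PXR response element and a CYP3A4-promoter luciferase construct) were seeded at 2,000 per well, rested 5 hr at 37C, then exposed to DMSO-dissolved compounds for 24 hr. Activation was read as luciferase luminescence.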

The target in experiment [14] is Cytochrome P450 2D6 (Homo sapiens) (UniProt P10635). The experiment is described as follows: Cytochrome P450 Family 2 Subfamily D Member 6 (CYP2D6) small molecule antagonists: luciferase reporter qHTS assay (AID 1671196). Further: nearly all actives have a fitted effect of over 50% in size. Further: potency means the concentration at half of the fitted maximal effect. Put shortly:
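Test chemicals meet CYP2D6 plus proluciferin substrate (10 min, RT); NADPH regenerating solution then drives turnover for 1 h. Detection reagent halts the reaction; luminescence measured after 20 min.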

In experiment [15] the target is Cytochrome P450 2C19 (Homo sapiens) (UniProt P33261). The experiment can be described thus: Cytochrome P450 Family 2 Subfamily C Member 19 (CYP2C19) small molecule antagonists: luciferase reporter qHTS assay (AID 1671197). Further: nearly all actives have a fitted effect of over 65% in size. Further: potency means the concentration at half of the fitted maximal effect. A digest of the protocol: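 Inhibition of CYP2C19 was scored from loss of luminescence in a P450-Glo proluciferin substrate assay, NADPH-started and run 1 h at 37C, with ketoconazole as positive control.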
Cytochrome P450 2C19 (Homo sapiens), sequence (P33261 whole entry, looked up): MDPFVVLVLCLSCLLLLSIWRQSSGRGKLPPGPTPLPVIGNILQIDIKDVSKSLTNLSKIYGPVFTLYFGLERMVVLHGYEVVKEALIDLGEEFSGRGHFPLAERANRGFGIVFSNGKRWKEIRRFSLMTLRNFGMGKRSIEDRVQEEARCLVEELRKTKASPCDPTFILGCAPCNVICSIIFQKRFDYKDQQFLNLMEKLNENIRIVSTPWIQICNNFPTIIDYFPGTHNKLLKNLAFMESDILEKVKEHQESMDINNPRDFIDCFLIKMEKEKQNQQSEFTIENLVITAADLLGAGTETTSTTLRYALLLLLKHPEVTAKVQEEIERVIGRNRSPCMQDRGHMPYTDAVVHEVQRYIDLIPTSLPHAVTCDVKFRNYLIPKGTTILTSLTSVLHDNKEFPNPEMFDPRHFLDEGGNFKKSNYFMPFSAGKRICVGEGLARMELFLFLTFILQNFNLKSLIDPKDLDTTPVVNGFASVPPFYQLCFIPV

Experiment [16] has as its target Cytochrome P450 2C9 (Homo sapiens) (UniProt P11712). The experiment can be described thus: Cytochrome P450 Family 2 Subfamily C Member 9 (CYP2C9) small molecule antagonists: luciferase reporter qHTS assay (AID 1671198). Further: nearly all actives have a fitted effect of over 50% in size. Further: potency means the concentration at half of the fitted maximal effect. A digest of the protocol:
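P450-Glo proluciferin substrate with CYP2C9 enzyme; 10 min RT preincubation, then NADPH regeneration 1 h at 37C; luciferin detection reagent 20 min RT, luminescence in relative luminescence units.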

The target in experiment [17] is Cytochrome P450 1A2 (Homo sapiens) (UniProt P05177). The experiment is described as follows: Cytochrome P450 Family 1 Subfamily A Member 2 (CYP1A2) small molecule antagonists: luciferase reporter qHTS assay (AID 1671199). Further: nearly all actives have a fitted effect of over 50% in size. Further: potency means the concentration at half of the fitted maximal effect. Put shortly: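 Steps: enzyme-substrate mix dispensed; test compounds and furafylline control pinned in; 10 min room temperature; NADPH regeneration solution added, 1 h; reaction stopped with luciferin detection reagent; luminescence read after 20 min.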
Cytochrome P450 1A2 (Homo sapiens), sequence (P05177 whole entry, looked up): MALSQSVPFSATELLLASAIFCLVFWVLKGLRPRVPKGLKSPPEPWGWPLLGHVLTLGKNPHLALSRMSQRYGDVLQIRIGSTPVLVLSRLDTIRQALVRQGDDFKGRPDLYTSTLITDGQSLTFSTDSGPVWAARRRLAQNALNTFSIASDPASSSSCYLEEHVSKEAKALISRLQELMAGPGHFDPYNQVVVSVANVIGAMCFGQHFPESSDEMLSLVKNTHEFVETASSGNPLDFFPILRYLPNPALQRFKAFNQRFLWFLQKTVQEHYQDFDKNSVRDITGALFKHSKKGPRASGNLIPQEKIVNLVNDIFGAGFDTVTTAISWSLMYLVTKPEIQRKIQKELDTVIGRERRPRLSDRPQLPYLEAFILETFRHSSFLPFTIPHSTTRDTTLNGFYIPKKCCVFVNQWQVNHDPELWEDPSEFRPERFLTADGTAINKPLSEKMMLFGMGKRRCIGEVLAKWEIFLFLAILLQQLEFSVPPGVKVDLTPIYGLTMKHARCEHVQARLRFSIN

Experiment [18] addresses Voltage-gated inwardly rectifying potassium channel KCNH2 (Homo sapiens) (UniProt Q12809). The experiment can be described thus: Human Ether-a-go-go-Related Gene (hERG) channel small molecule antagonists: fluorescence cell-based qHTS assay (AID 1671200). Put shortly: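 In this thallium-flux screen, overnight-cultured U2OS cells bearing the channel are dye-loaded in darkness for an hour, rested 10 min at room temperature, and then monitored kinetically at 480/540 nm for two minutes post-stimulus.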

Experiment [19] deals with Cytochrome P450 3A4 (Homo sapiens) (UniProt P08684). The experiment can be described thus: Cytochrome P450 Family 3 Subfamily A Member 4 (CYP3A4) small molecule antagonists: luciferase reporter qHTS assay (AID 1671201). A digest of the protocol:
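CYP3A4 activity was followed with a P450-Glo proluciferin substrate. Test compounds in DMSO were preincubated 10 min; NADPH regeneration then ran 1 h, and light output was read 20 min after detection reagent.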

The nature of experiment [20]: Caspase-3/7 induction in CHO-K1 cells by small molecules, qHTS cell viability counter screen (AID 1346979). Further: nearly all actives have a fitted effect of over 35% in size. A digest of the protocol: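 Following a 5hr settling period, CHO-K1 cells at 1,500 per well received DMSO-dissolved compounds. Cell viability was quantified 16hr later by CellTiter-Fluor fluorescence, measured after 1hr with reagent at 37C.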
On the % scale 0 is the no-effect control and ±100 the full control effect.

Voltage-gated inwardly rectifying potassium channel KCNH2 (Homo sapiens), sequence (Q12809 whole entry, looked up): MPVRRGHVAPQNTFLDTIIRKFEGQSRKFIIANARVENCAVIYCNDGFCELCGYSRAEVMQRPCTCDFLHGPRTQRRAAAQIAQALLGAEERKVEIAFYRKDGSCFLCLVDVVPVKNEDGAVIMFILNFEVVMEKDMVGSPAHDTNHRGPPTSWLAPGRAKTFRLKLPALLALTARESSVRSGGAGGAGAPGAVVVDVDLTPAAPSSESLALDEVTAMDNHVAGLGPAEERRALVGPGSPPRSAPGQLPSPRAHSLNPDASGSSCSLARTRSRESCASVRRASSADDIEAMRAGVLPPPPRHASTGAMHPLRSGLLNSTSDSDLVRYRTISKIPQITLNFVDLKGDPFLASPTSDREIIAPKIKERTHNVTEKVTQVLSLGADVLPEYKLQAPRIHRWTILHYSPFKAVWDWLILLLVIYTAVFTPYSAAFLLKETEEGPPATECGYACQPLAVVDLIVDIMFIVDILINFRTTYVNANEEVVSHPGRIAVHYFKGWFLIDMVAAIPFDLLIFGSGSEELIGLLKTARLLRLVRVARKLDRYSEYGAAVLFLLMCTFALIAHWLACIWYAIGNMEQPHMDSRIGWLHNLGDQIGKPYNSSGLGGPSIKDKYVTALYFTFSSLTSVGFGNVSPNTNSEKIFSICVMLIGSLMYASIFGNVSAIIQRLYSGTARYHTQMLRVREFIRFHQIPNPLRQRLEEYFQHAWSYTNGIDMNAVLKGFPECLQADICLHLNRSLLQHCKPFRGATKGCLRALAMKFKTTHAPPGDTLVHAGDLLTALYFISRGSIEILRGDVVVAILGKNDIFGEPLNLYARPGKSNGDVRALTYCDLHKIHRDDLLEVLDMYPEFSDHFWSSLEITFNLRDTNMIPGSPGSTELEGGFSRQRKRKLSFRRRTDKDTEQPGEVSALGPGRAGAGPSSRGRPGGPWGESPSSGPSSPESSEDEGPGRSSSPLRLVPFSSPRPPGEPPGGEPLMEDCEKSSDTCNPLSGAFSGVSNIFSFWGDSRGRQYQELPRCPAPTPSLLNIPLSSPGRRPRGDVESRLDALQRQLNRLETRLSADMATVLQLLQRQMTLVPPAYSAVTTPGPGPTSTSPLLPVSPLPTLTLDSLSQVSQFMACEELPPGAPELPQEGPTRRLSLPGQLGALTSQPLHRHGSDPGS
Cytochrome P450 2D6 (Homo sapiens), sequence (P10635 whole entry, looked up): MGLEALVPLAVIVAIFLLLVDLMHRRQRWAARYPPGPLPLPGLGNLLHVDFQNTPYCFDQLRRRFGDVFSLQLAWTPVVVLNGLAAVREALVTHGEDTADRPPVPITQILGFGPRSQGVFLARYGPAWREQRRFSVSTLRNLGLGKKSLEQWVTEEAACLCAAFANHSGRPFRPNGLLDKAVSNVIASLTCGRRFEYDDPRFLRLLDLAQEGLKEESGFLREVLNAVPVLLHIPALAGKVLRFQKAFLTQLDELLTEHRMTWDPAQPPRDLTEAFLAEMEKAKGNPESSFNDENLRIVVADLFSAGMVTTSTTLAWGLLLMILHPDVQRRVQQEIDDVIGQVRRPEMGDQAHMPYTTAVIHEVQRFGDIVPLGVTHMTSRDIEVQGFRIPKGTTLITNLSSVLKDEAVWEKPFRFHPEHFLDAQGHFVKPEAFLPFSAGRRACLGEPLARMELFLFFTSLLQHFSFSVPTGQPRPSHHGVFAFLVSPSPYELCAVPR
Cytochrome P450 3A4 (Homo sapiens), sequence (P08684 whole entry, looked up): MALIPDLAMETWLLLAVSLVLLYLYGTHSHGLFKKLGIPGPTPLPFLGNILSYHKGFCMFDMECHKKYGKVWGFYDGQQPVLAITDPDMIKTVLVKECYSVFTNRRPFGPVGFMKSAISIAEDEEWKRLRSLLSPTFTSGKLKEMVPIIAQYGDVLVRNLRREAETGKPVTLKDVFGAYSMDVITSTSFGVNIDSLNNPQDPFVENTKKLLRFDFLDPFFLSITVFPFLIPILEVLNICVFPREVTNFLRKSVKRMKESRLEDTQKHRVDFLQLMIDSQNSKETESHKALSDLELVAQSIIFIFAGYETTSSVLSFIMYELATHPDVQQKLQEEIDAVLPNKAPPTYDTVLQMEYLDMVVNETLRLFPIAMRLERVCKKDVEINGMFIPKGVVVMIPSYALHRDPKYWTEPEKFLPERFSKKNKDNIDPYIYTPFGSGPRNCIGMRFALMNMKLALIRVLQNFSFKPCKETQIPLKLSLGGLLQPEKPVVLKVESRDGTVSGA
Nuclear receptor subfamily 1 group I member 2 (Homo sapiens), sequence (O75469 whole entry, looked up): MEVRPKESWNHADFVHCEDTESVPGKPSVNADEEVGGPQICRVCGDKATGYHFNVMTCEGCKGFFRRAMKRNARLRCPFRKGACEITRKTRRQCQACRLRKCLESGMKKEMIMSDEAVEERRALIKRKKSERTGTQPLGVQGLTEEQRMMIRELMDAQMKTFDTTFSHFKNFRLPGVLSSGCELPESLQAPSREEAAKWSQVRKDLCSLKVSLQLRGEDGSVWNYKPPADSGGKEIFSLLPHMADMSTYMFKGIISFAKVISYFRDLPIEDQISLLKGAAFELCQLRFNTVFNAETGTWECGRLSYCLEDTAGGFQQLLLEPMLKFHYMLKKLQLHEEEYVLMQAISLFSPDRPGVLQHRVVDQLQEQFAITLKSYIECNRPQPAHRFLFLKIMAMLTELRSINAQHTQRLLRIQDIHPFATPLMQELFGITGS
Cytochrome P450 2C9 (Homo sapiens), sequence (P11712 whole entry, looked up): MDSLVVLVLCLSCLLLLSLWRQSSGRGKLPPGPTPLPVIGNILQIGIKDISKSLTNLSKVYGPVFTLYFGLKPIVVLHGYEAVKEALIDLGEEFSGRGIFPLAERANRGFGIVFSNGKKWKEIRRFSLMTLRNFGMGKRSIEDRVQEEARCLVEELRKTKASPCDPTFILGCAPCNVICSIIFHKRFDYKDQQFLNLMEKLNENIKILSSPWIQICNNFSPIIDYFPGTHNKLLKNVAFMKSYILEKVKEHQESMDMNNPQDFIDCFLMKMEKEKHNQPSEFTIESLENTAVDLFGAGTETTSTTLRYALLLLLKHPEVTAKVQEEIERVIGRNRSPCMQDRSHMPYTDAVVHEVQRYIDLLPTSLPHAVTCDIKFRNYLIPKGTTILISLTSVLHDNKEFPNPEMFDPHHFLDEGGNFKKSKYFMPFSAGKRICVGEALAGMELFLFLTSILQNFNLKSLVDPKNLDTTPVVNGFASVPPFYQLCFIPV
Thyrotropin-releasing hormone receptor (Homo sapiens), sequence (P34981 whole entry, looked up): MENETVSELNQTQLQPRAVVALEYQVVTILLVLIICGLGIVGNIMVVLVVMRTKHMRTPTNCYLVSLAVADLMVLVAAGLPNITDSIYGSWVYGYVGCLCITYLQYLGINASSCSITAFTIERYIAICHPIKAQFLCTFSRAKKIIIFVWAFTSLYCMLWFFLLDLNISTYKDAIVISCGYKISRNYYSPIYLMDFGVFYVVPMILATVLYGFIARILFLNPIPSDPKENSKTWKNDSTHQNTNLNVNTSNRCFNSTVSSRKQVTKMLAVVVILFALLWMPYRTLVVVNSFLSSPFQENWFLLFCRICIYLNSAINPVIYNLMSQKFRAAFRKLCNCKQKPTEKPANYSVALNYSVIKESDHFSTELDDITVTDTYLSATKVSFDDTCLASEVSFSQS

Turning to `O=c1[nH]c(=O)n([C@H]2CCCO2)cc1F`, the Potency entry in experiment [1], in [2], in experiment [3], in experiment [5], in [7] and in experiment [8] was “inactive” in each case. In addition, the Potency entry in [10], in experiment [11], in experiment [13], in experiment [14], in experiment [15] and in [16] was “inactive” throughout. The Potency result in [17] and in experiment [19] was “inactive” throughout. Moreover, the result in experiment [4], in [6], in experiment [9] and in experiment [18] was inactive. Besides, the max activation in experiment [12] was -0.0643% (inactive).
For `CCCCN(CCCC)CCCC`, the Potency result in experiment [1], in experiment [2], in experiment [3], in experiment [5], in experiment [7] and in experiment [8] was “inactive” in each case. The Potency entry in experiment [20], in experiment [10], in experiment [11], in experiment [14] and in experiment [19] was “inactive” each time. For the same compound, the compound was called inactive in experiment [4], in experiment [6], in experiment [9] and in experiment [18]. Besides, the Potency in experiment [16] is 89.4 µM (active); in experiment [17], 35.5 µM (active) and inactive.
As for `OCCOCCN1CCN(C2=Nc3ccccc3Sc3ccccc32)CC1`, the Potency entry in [1], in [2], in [3], in [5], in [7] and in experiment [8] was “inactive” in each case. In addition, the Potency result in experiment [20] and in experiment [10] was “inactive” each time. The outcome in [4], in [6] and in experiment [9] was inactive. In addition, the max activation in experiment [12] is 9.6% (inactive).
With `CN(C)CCCN`, the Potency entry in experiment [1], in [2], in [3], in experiment [5], in [7] and in experiment [8] was “inactive” in each case. Besides, the Potency entry in experiment [20], in [10], in [11], in [14], in [15] and in [16] was “inactive” throughout. In addition, the Potency result in experiment [17] and in experiment [19] was “inactive” in each case. Moreover, the result in [4], in experiment [6], in experiment [9] and in experiment [18] was inactive.
In the case of `CCCCCCCCCC`, the Potency entry in [1], in experiment [2], in experiment [3], in experiment [7], in [10] and in experiment [11] was “inactive” each time. Moreover, the Potency entry in experiment [14] and in [17] was “inactive” throughout. In addition, the outcome in experiment [4], in experiment [9] and in [18] was inactive. The Potency entry in experiment [15] is “inactive and 71 µM (active)”; in [16], “inactive and 79.6 µM (active)”.
Regarding `Cc1occc(=O)c1O`, the Potency result in experiment [1], in experiment [2], in [3], in experiment [5], in experiment [7] and in [20] was “inactive” each time. Besides, the Potency result in experiment [10], in [11], in [14], in experiment [17] and in experiment [19] was “inactive” each time. Besides, the compound was classed as inactive in experiment [4], in experiment [6], in [9] and in [18]. In addition, the Potency in experiment [15] is 71 µM (active) and inactive.
`O=C(O)CCCCCCCCCCC(=O)O`: the Potency result in [1], in experiment [2], in [3], in [7], in [8] and in [20] was “inactive” each time. In addition, the Potency entry in experiment [10], in [11] and in experiment [17] was “inactive” in each case. The call in experiment [4], in [9] and in experiment [18] was inactive. For the same compound, the Potency is 35.9 µM (active) and 39.9 µM (active) in [14]; 32 µM (active) and 31.7 µM (active) in [15].
With `CN(C)CCOCCN(C)C`, the Potency result in [1], in [2], in experiment [3], in [7], in experiment [8] and in experiment [20] was “inactive” each time. In addition, the Potency entry in experiment [10], in experiment [11], in experiment [15], in [16] and in experiment [17] was “inactive” each time. Further, the compound was called inactive in experiment [4], in experiment [9] and in experiment [18].
